TWEAK Fn14 block: blocks TWEAK-Fn14 interaction in a reporter cell assay | AID 1159606 | TWEAK-stimulated Fn14 reporter cells, luciferase luminescence, 8 h | inhibition, % at 10 µM | actives 2% (n = 360,000); in the data active means inhibition above about 50%
HSF-1 act: increases HSF-1 driven luciferase reporter signal; NIH3T3-HGL HSF-1 luciferase reporter, MG132, 8 h; 100% = twice DMSO control signal; activation, % at 9 µM; actives 1.7% (n = 300,000); AID 504408;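 active means mean replicate activation of at least 50% with a set share of replicates each reaching 50%; inconclusive means only one of those two conditions met; inactive means mean below 50% and too few replicates reaching it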
HSF1 inh: HSF1 inhibition; NIH3T3-HGL HSE-luciferase, MG132-induced, luminescence 8 h; active compounds read low; activity change, negative = inhibition, % at 7.5 µM (by protocol); actives 0.77% (n = 300,000); AID 2098;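 active means more than half of replicate wells show activity change below -50%, luminescence cut by over half; inconclusive means some wells, but at most half, below -50%; inactive means no replicate well below -50%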;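 further: luciferase reports HSF-1 transcriptional activity via heat shock element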
HSP90 refold inh: inhibitors of HSP90 luciferase refolding in rabbit reticulocyte lysate | luciferase refolding luminescence, 3 h | inhibition, % at 5.6 µM | actives 0.91% (n = 290,000) | AID 1789;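 active means inhibition above the screen-wide mean plus 3 SD, computed separately per campaign, cut at about 16% in these data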;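 further: inhibitors lower the luminescence because luciferase stays unfolded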
EBV LMP1 NFkB: inhibitors of Epstein-Barr LMP1-induced NF-kappaB reporter | LMP1-induced NF-kappaB luciferase reporter cells, luminescence | inhibition, % at 12.5 µM | actives 0.69% (n = 350,000); in the data active means inhibition above about 41%; inconclusive means no clear call, values can overlap the other calls
TROY NFkB inh: inhibitors of TROY-dependent NF-kB signaling; Q293 LMP1-TROYcd NF-kB luciferase reporter, 4 h; inhibition, % at 10 µM; actives 0.98% (n = 360,000);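 active means compounds whose plate-normalised and pattern-corrected inhibition of the luciferase reporter signal at the single screening dose is 50% or more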
Of the large screens only hits and unclear results are named; the others gave an inactive call. Sampled rows, rich in hits. Any-hit rate of the full collection: about 4.7%.

CCc1ccccc1NC(=O)N1CCCc2ccccc21	TWEAK Fn14 block 52.6, TROY NFkB inh 77.5
CCOc1cccc2sc(N(CCCN(C)C)C(=O)c3ccc(C(=O)c4ccccc4)cc3)nc12	TWEAK Fn14 block 92
CCC(CC)C(=O)N(C)c1c(C)nc2c(OCc3ccc(C(F)(F)F)cc3)cccn12	none (no result: HSF-1 act, HSF1 inh, HSP90 refold inh, EBV LMP1 NFkB)
C/C=C/c1cccc(-c2nc(C(=O)N3CCCCC3)cc3c2[C@H](CCO)N(C(=O)NC(C)C)C3)c1	none (no result: HSF-1 act, HSF1 inh, HSP90 refold inh, EBV LMP1 NFkB)
CC1(C(=O)Nc2cccc(NS(C)(=O)=O)c2)CCN1Cc1ccccc1OC(F)F (stereo not given)	none (no result: HSF-1 act, HSF1 inh, HSP90 refold inh, EBV LMP1 NFkB)
CCCc1ccc(OCc2ccc(C(=O)N3CCCC3)o2)cc1	HSP90 refold inh 17
CC(C)(C)c1ccc(-c2noc(CCC(N)=O)n2)cc1	EBV LMP1 NFkB 54
C[C@@H]1CCCCO[C@H](CN(C)C(=O)Nc2ccc3c(c2)OCO3)[C@@H](C)CN([C@H](C)CO)C(=O)c2cc(NS(=O)(=O)c3ccc(F)cc3)ccc2O1	none (no result: HSF-1 act, HSF1 inh, HSP90 refold inh)
Fc1ccc(OCc2cc(-c3ccccc3)no2)cc1	HSF-1 act 50.8
NC1=NC(c2cn[nH]c2-c2cccc(F)c2)n2c(nc3ccccc32)N1 (stereo not given)	HSF1 inh -75
COc1ccc(NC(=O)c2cc(-c3cc(F)ccc3OC)n[nH]2)cn1	none (no result: HSF-1 act, HSF1 inh, HSP90 refold inh, EBV LMP1 NFkB)
c1ccc(OCCNc2ccn3nc(-c4ccco4)cc3n2)cc1	none (no result: HSF-1 act, HSF1 inh, HSP90 refold inh, EBV LMP1 NFkB)
Cc1ccc(C(=O)Cn2nnc3ccccc32)cc1	HSF-1 act 67
CC(C)Cc1nc2oc3c(Cl)ncnc3c2c2c1CCCC2	TROY NFkB inh 73
CN(C)c1ncnc2c1ncn2[C@H]1CN(CCN2CCOCC2)C[C@@H](CO)O1	none (no result: HSF-1 act, HSF1 inh, HSP90 refold inh, EBV LMP1 NFkB)
COc1ccccc1Cc1c(-c2ccc(Cl)cc2)nc2c(C)cc(Br)cn12	TWEAK Fn14 block 60 (no result: HSF-1 act, HSF1 inh, HSP90 refold inh, EBV LMP1 NFkB)
CCCn1nc(C(=O)Nc2ccc3nc(N4CCOCC4)sc3c2)ccc1=O	TROY NFkB inh 53.5 (no result: HSF-1 act, HSF1 inh, HSP90 refold inh)
COc1cc(Cl)ccc1OC1(C)CCN(Cc2c(F)cccc2F)C1 (stereo not given)	none (no result: HSF-1 act, HSF1 inh, HSP90 refold inh, EBV LMP1 NFkB)
CCOC(=O)N1CCN(c2ncnc3c2[nH]c2ccc(F)cc23)CC1	none
CNc1nc(NCC2CCCCC2)c2sccc2n1	none (no result: HSF-1 act, HSF1 inh, HSP90 refold inh, EBV LMP1 NFkB)
CNc1cc(-c2cnn(CC(C)C)c2)ncn1	none (no result: HSF-1 act, HSF1 inh, HSP90 refold inh, EBV LMP1 NFkB)
COc1ccccc1-c1cc(NC(C)=O)c2ncc(-c3ccccc3)n2c1	none (no result: HSF-1 act, HSF1 inh, HSP90 refold inh, EBV LMP1 NFkB)
O=C1c2cccc3cccc(c23)C(c2nc3ccccc3[nH]2)N1C1CC1 (stereo not given)	none (no result: HSF-1 act, HSF1 inh, HSP90 refold inh, EBV LMP1 NFkB)
Nc1c(C(=O)O)cnc2c(-c3ccc(Cl)cc3)cnn12	TWEAK Fn14 block 67, HSF-1 act inconclusive
CC(=O)c1ccc(NC(=O)Nc2cccc(Cl)c2)cc1	HSF-1 act 67
COc1ccc2nc(NNC(=O)COc3ccccc3)sc2c1	none
COc1ccc(C(C)=NOC(=O)c2c(-c3ccccc3Cl)noc2C)cc1CN1CCOCC1	none (no result: HSF-1 act, HSF1 inh, HSP90 refold inh)
O=C(CCc1nc(-c2cccs2)no1)NCc1ccc(F)cc1Cl	HSF1 inh -85
COC(=O)CNc1c(-c2ccccn2)nc2ccc(Br)cn12	HSF-1 act 63.9
CCCc1c(C(=O)N/N=C(\C)c2ccc(CC(C)C)cc2)nnn1-c1nonc1N	none (no result: HSF-1 act, HSF1 inh, HSP90 refold inh)
COc1cc(C(=O)Nc2nc3ccc(C)cc3s2)ccc1OCc1c(C)noc1C	TWEAK Fn14 block 50
CN(C)CCNC(=O)CN1C(=O)COc2ccc(C(C)(C)C)cc21	HSF1 inh -68
O=[N+]([O-])c1cc([N+](=O)[O-])c(N2CCOCC2)cc1NCc1ccccc1	HSF-1 act 109
CC(C)(C)S(=O)N1Cc2cc(C(=O)N3CCc4ccccc4C3)nc(-c3cccc(-c4cccnc4)c3)c2[C@@H]1CCO (stereo not given in full)	none (no result: HSF-1 act, HSF1 inh, HSP90 refold inh, EBV LMP1 NFkB)
O=C1c2ccccc2CCC12OC2c1ccncc1 (stereo not given)	none (no result: HSF-1 act, HSF1 inh, HSP90 refold inh)
OCc1cccc[n+]1Cc1ccccc1	TROY NFkB inh 59.5 (no result: HSP90 refold inh)

Assay outcomes as filed in PubChem.
